# Rows were chosen to be rich in hits. Some 4.3% of all compounds tested hit in one or more screens of this group.
# Anthrax LF prot: anthrax lethal factor protease inhibition. P15917. multiplex microsphere protease cleavage assay, LF. inhibition, % at 10 µM. 360,000 compounds, 0.12% hits; further: plate controls were buffer without enzyme for full effect and enzyme alone for no effect
# Bead autofluor: counter-screen for toxin protease inhibitors: compound fluorescence. compound autofluorescence counterscreen, microsphere flow cytometry; active compounds read high. fluorescence intensity (concentration not given with the values). 360,000 compounds, 3.1% hits. AID 624483; in the data active means fluorescence intensity above about 16000; inconclusive means no clear call, values can overlap the other calls
# MazF activator: activators of E. coli MazEF toxin-antitoxin RNase | P0AE70 | FAM/BHQ RNA-DNA oligo cleavage fluorescence, 5 h | activation, % at 20 µM | 350,000 compounds, 0.32% hits | AID 504720; in the data active means activation above about 50%
# Target sequence (P0AE70 whole entry, looked up): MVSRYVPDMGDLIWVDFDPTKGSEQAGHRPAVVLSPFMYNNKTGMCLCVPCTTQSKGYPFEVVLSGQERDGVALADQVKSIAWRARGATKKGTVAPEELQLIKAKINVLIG
# BoNT A protease: blocks Botulinum neurotoxin A light chain protease; multiplex microsphere protease substrate cleavage, flow cytometry; AID 588499; 360,000 compounds, 0.17% hits; inhibition, % at 10 µM; further: plate controls were buffer without enzyme for full effect and enzyme alone for no effect
# PfHsp40 yeast: rescue of PfHsp40-mediated yeast toxicity; growth rescue, % at 12.5 µM; S. cerevisiae expressing PfHsp40, growth rescue, ATP luminescence; 340,000 compounds, 0.68% hits; AID 504582; in the data active means growth rescue above about 28%, passing the limit was not always enough; inconclusive means no clear call, values can overlap the other calls;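 further: yeast W303a lacking pdr1 and pdr3 grown in galactose medium; growth measured after three days at 30 °C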
# BoNT F protease: BoNT F light chain protease inhibition | AID 588497 | Multiplex microsphere protease cleavage assay, flow cytometry | inhibition, % at 10 µM | 360,000 compounds, 0.22% hits; in the data active means inhibition above about 35%, passing the limit was not always enough; inconclusive means no clear call, values can overlap the other calls; further: plate controls were buffer without enzyme for full effect and enzyme alone for no effect
# The depositor's hits bear a star; ? = inconclusive; nt = no result shown. Unless noted, no stated cut-off is given here; in the data, active means inhibition above about 30%; inconclusive means no clear call, values can overlap the other calls; inactive means below that.
SMILES,Anthrax LF prot,Bead autofluor,MazF activator,BoNT A protease,PfHsp40 yeast,BoNT F protease
Cc1ccc(NC(=O)Cn2c(=O)ccn(Cc3ccccc3)c2=O)cc1S(=O)(=O)N1CCOCC1,-3.6,3682,-0.2,-1.6,-0.4,-6.7
O=C(COC(=O)CNC(=O)c1ccccc1)NCCCc1ccccc1,16.2,4116,9.0,0.3,0.7,-7.6
CC(C)CCNC(=O)CN(CCN1CCOCC1)C(=O)Cn1nnc(-c2ccc(F)cc2)n1,-1.4,22983*,-2.2,-1.7,-0.3,-1.2
CCC1(C)Cc2c(C#N)c(N)n(-c3ccccc3)c(=S)c2CO1 (stereo not drawn),-4.0,4951,3.0,1.9,-0.8,2.9
CCOC(=O)COn1c(SCC(=O)OCC)nc2ccccc2c1=O,?,?,-1.5,?,-0.9,?
O=C(O)CC1(CC(=O)Nc2ccc3sccc3c2)CCCCC1,?,3759,-7.4,-6.1,nt,-48.0
Cc1c(C(=O)NCc2ccccn2)sc2nc(-c3ccc(F)cc3)cn12,-7.7,19364*,0.2,1.2,1.3,0.9
Cc1[nH]c(=O)c(C#N)c2c1CSC(C)(C)C2,-3.7,11326,5.9,-0.7,-0.1,2.2
COC(=O)COc1ccc(/C=N/NC(=O)c2ccc(N(Cc3ccccc3)S(C)(=O)=O)cc2)cc1,1.4,2479,21.4,0.2,1.0,-2.5
CC(=NNC(=S)N1CC2CCC(CC2)C1)c1cccc(C)n1,17.5,2732,8.8,19.7,0.5,44.8*
Cc1nc(N2CCN(Cc3ccccc3)CC2)nc2c1C(=O)CC(c1ccco1)C2 (stereo not drawn),-4.7,17519*,-4.9,-3.1,-0.8,-9.6
CCCc1c(-c2ccc(O)cc2)nn(-c2ccc(O)cc2)c1-c1ccc(O)cc1,-9.8,6429,51.4*,-0.1,4.6,-0.9
CC(=O)C1=C(C)Nc2ncnn2C1c1ccccc1Cl (stereo not drawn),-0.9,10411,2.9,1.0,0.0,1.3
N#CC1C(=N)Cc2ccccc2-c2ccccc21 (stereo not drawn),-2.4,4279,-9.4,0.0,39.3*,0.5
Cc1nonc1NC(=O)CSc1nc(C2CCCCC2)nc2ccccc12,-7.6,9439,0.9,-0.8,2.5,2.9
O=S(=O)(c1ccccc1)c1cnn(-c2ccccc2)c1-c1ccc(F)cc1,-10.2,8531,-4.1,0.2,49.0*,-7.0
COCCn1c(SCC(=O)OC(C)C)nnc1-c1ccccc1,-7.3,24184*,0.1,-2.7,-1.0,-3.3
O=c1[nH][nH]c(-c2ccccc2O)c1C(C[N+](=O)[O-])c1ccc(Cl)cc1Cl (stereo not drawn),-5.8,7029,2.9,0.0,-0.7,-16.2
NCC12CC3CC(C1)CC(CN)(C3)C2,-3.2,23074*,-3.4,-0.2,-0.6,-6.8
O=C(NC1=NCCS1)c1ccccc1Cl,-8.3,3371,5.1,1.3,-0.4,-0.4
COC(=O)c1ccc(OCCn2cnc3ccccc3c2=O)cc1,-0.8,19676*,-1.7,-0.7,-1.7,-1.1
COc1ccc(NC(=O)Cc2nnc(SCC(=O)NC3CCCC3)n2C)cc1,1.2,3957,2.6,-2.9,0.3,3.1
O=C(Oc1cccc([N+](=O)[O-])c1)C1CCN(C(=O)c2ccc(F)cc2)CC1,0.6,5687,-5.9,0.1,-0.4,3.3
CCCn1c(N)c(Sc2ccccc2)c(=O)n(CCC)c1=O,-0.8,19729*,5.7,-1.3,-0.8,-1.4
Cc1cc(C(=O)Nc2ccc(S(=O)(=O)Nc3nccs3)cc2)c(C)o1,-2.2,24552*,4.6,-2.1,-1.4,-3.2
SMILES,Anthrax LF prot,Bead autofluor,MazF activator,BoNT A protease,PfHsp40 yeast,BoNT F protease
Cc1ccc2c(c1)N(CC(=O)N1CCc3ccccc3C1)C(=O)CO2,-1.5,21837*,0.2,1.2,0.4,-0.2
Cn1c(SCC(=O)N2CCN(c3ccccc3)CC2)nnc1-c1ccco1,-2.3,20444*,7.9,0.3,-0.4,-0.3
CCOc1cc(N(CC)CC)ccc1/C=C(/C#N)c1nc2ccccc2[nH]1,0.4,12266,132.0*,-3.7,2.3,41.5*
CCOC(=O)C(=O)c1c(-c2ccc(C)cc2)nc2ccccn12,-8.7,3953,3.2,-0.3,-0.6,0.9
COc1ccccc1-c1ccc(=O)n(CC(=O)NCc2ccc3c(c2)OCO3)n1,-2.8,22769*,3.5,2.7,-0.8,1.1
O=C(c1ccc(-c2ccccc2)c(F)c1)C1CCCN(C(=O)c2cncs2)C1 (stereo not drawn),0.5,3737,4.9,0.0,412.0*,0.3
CN(C)/C=N/c1ncc(C(=O)c2ccc(Cl)cc2)s1,2.3,22056*,0.9,0.9,-2.0,1.1
CC(C)NC(=O)Cn1cc(C(=O)c2ccccc2)c2ccccc21,nt,nt,-16.2,nt,0.6,nt
O=S(=O)(c1cccc2cccnc12)N1CCN(c2ccc(F)cc2)CC1,-4.5,4803,2.1,-1.1,-0.7,-3.9
CCCN(CC(=O)Nc1ccccc1OC)C(=O)CN1C(=O)NC(C)(C)C1=O,-7.3,3048,0.6,-0.9,nt,-4.9
Cc1ccc(S(=O)(=O)N2CCN(C(=O)CN3CCc4ccccc4C3)CC2)cc1,0.4,21614*,-0.2,-2.3,0.4,-5.3
O=C(NC1(Cc2ccccc2)CCN(Cc2ccc(-c3ccccc3)cc2)C1=O)c1ccccc1 (stereo not drawn),-6.9,4392,-8.4,0.1,5.1,3.2
Cc1nc(NC(=O)c2cccc(-c3cc4ccccc4oc3=O)c2)ccc1Br,-2.9,9407,83.6*,-0.4,0.1,5.1
CCCNC(=O)C(Cc1ccccc1C)NC(=O)c1ccc(C(F)(F)F)cc1 (stereo not drawn),-3.8,3744,-0.7,-0.5,-1.7,-5.7
CCOC(=O)c1sc2ncnc(NCC(c3cccs3)N(C)C)c2c1C (stereo not drawn),1.8,24092*,14.2,1.2,-0.9,1.3
CC(=O)c1cccc(NC(=O)c2ccc(N(Cc3ccc(C)cc3)S(C)(=O)=O)cc2)c1,-2.1,17101*,-6.6,-1.9,-0.6,-1.2
Cc1ccc(-c2nnc(Oc3cccc(C)c3)c3ccccc23)cc1,1.5,8237,5.3,-0.8,-0.2,0.9
CC1(c2ccccc2Cl)NC(=O)N(CC(=O)Nc2ccc(N3CCCCC3)cc2)C1=O (stereo not drawn),-4.7,5597,7.9,1.8,1.7,-0.6
CC1(NC(=O)c2cc(S(=O)(=O)N3CCCCC3)ccc2Cl)CCS(=O)(=O)C1 (stereo not drawn),-0.2,24171*,-1.1,-1.8,1.6,-0.7
C=CCn1c(SCC(=O)Nc2cc(NC(C)=O)ccc2OC)nnc1-c1cccnc1,6.2,9289,-4.4,1.2,0.8,-2.4
